Several values for one entry are separate records, joined by “and”; a condition that tells them apart may be missing. Equal entries are not always repeated. Inconclusive results are not listed. Activity calls are given as the source filed them. Calls come from the whole dose curve.
assay: qHTS assay to identify small molecule agonists of the AP-1 signaling pathway - cell viability counter screen (AID 1159525); conditions: ME-180 (cervical carcinoma) AP-1-bla cells viability, ATP luminescence, 5 h; series mostly up to 76.8 µM; viability change, negative = cytotoxic: at the top concentration; note: nearly all actives have a fitted effect of over 55% in size
Excerpt: National Center for Advancing Translational Sciences [NCATS]
NIH Chemical Genomics Center [NCGC]
U.S. Environmental Protection Agency [EPA]
National Institutes of Environmental Health Sciences [NIEHS]
National Toxicology Program [NTP]
U.S. Food and Drug Administration [FDA]
Activator protein-1 (AP-1), a transcription factor, plays an important role in tumor genesis by regulating genes involved in cell proliferation, differentiation, apoptosis, and angiogenesis. AP-1 activity is induced by a complex network of signaling pathways that involves extracellular signals, such as growth factors. The AP-1 protein complex formed from c-Fos and c-Jun binding to the AP-1 response element results in transcriptional activation of genes containing such elements within their promoter.
Low molecular weight molecules have been discovered and developed to modulate various components of these signaling pathways, for example, MAP kinase inhibitors. However, many points of pathway modulation remain untested due to the lack of chemical probes making this signaling locus of general interest.
Using a beta-lactamase reporter-gene under control of the AP-1 response element, a cell-based assay [CellSensor(TM) AP-1-bla ME-180 developed by Invitrogen Corp.] was used to measure EGF-induced signaling. The Tox21 10K library compounds were measured for their ability to positively modulate the action of EC50 EGF on reporter gene activity. Compounds were screened in a 15-pt titration series in 1536-well format. The cytotoxicity of the Tox21 compound library against this cell line was tested in parallel by measuring the intra cellular ATP content in the same wells.
Tox21 Assay Protocol Summary:
2500 cells/5uL in Opti-MEM medium containing 0.5% dialyzed FBS, 0.1 mM NEAA, 1 mM sodium pyruvate and 10 mM HEPES was dispensed into 1536-well black wall/clear bottom plates using a Multidrop dispenser and cells were cultured at 37 degrees Celsius overnight. Next day 23 nL of compounds dissolved in DMSO, positive controls or DMSO were delivered to each well using a pin tool. The plates were incubated at 37 degrees Celsius for 5 hours. 1 uL of LiveBLAzerTM B/G FRET substrate (Solution A+B+C+D) was added to each well using a Flying Reagent Dispenser. After incubated at room temperature for 2.5 hours the plates were measured on an EnVision plate reader at Excitation 405nm, Emission1=460nm and Emission 2=530nm. The %Activity was determined from the ratio of 460nm/530nm.
After the plates were read for Beta-Lactamase assay on Envision; 3 ul Cell Titer Glo (Promega) was added to measure the cytotoxicity and the plates were then incubated at RT in dark for 30 min. The luminescence was read on ViewLux (Perkin Elmer, Shelton, CT) using 6 sec exposure. ViewLux data was expressed as relative luminescence units.
For primary data analysis, raw plate reads for each titration point were first normalized relative to […] EGF control (100%) and DMSO only wells (basal, 0%).
For primary data analysis for viability assay, raw plate reads for each titration point were first normalized Tetra n-octyl ammonium bromide control (-100%) and DMSO (control, 100%).
Potency is the fitted concentration of half-maximal effect.

Row | SMILES | Potency | viability change, negative = cytotoxic
1 | C[Si](Cn1cncn1)(c1ccc(F)cc1)c1ccc(F)cc1 | inactive | –
2 | CCOP(=S)(OCC)SCSc1cc(Cl)ccc1Cl | – | 0.552% (inactive)
3 | CC(=O)NNc1ccccc1 | – | 1.06% (inactive)
4 | C[C@H]1[C@@H]2Cc3ccc(O)cc3[C@@]1(C)CCN2C | – | 5.04% [at 200 µM] (inactive)
5 | Clc1ccc(Cl)c(Cl)c1 | inactive | –
6 | CCOP(=S)(OCC)Oc1ccc(S(C)=O)cc1 (stereo not given) | – | 5.41% (inactive)
7 | CNC(=O)Oc1cccc(N=CN(C)C)c1 | – | 9.39% (inactive)
8 | C#C[C@]1(O)CC[C@H]2[C@@H]3CCC4=CC(=O)CCC4=C3C=C[C@@]21CC | – | -1.79% [at 35.3 µM] (inactive)
9 | CC(C)(C)NCC(O)c1cc(Cl)c(N)c(C(F)(F)F)c1 (stereo not given) | – | 1.01% [at 35.3 µM] (inactive)
10 | C=CC(=O)OCC | – | -0.155% (inactive)
11 | Nc1ccc2c(c1)Cc1ccccc1-2 | – | -0.427% (inactive)
12 | CCCCCCCCP(=O)(O)O | – | -3.23% (inactive)
13 | OCCSSCCO | – | 4.52% (inactive)
14 | N#CC(C#N)=Cc1ccc(O)c(O)c1 | – | -2.69% [at 35.3 µM] (inactive)
15 | O=C(O)C(F)(F)C(F)(F)C(F)(F)C(F)(F)C(F)(F)C(F)(F)C(F)(F)C(F)(F)F | – | 3.23% (inactive)
16 | C=CCN1C[C@H](C)N([C@H](c2ccc(C(=O)N(CC)CC)cc2)c2cccc(OC)c2)C[C@H]1C | – | 3.15% [at 35.3 µM] (inactive)
17 | Cc1ccc2c(C)cccc2c1 | – | -2.5% (inactive)
18 | Cc1ccccc1 | – | 1.16% (inactive)
19 | COP(=O)(OC)OC(Br)C(Cl)(Cl)Br (stereo not given) | – | 17.7% (inactive)
20 | FC(F)OC(F)(F)C(F)Cl (stereo not given) | – | -4.04% (inactive)

Row | SMILES | Potency | viability change, negative = cytotoxic
21 | NC(=S)c1c(Cl)cccc1Cl | – | -2.83% (inactive)
22 | N#CC1(N=NC2(C#N)CCCCC2)CCCCC1 | – | -16.1% (inactive)
23 | CN(C)c1ccc(N=O)cc1 | 21.9 µM (active) and 30.9 µM (active) | –
24 | COc1ccc(C(O)(c2cncnc2)C2CC2)cc1 (stereo not given) | – | 0.408% (inactive)
25 | O=C1CC[C@@]2(O)[C@H]3Cc4ccc(O)c5c4[C@@]2(CCN3CC2CC2)[C@H]1O5 | – | 6.93% [at 35.3 µM] (inactive)
26 | CCCCC1C(=O)NC(=O)N(C2CCCCC2)C1=O (stereo not given) | – | 2.96% [at 35.3 µM] (inactive)
27 | CC(C)C1(C)N=C(c2ncccc2C(=O)O)NC1=O (stereo not given) | – | -4.53% (inactive)
28 | CC[N+]1(CCOC(=O)C(O)(c2ccccc2)c2ccccc2)CCCCC1 | – | 5.73% [at 35.3 µM] (inactive)
29 | CCCCCCCCCCCCCCCl | – | 0.229% (inactive)
30 | CCOc1cccc(C2(N3CCN(c4ccccc4)CC3)CCC(C)CC2)c1 (stereo not given) | – | 3.36% (inactive)
31 | C[C@]12CC[C@H]3[C@@H](CCC4=CC(=O)CC[C@@H]43)[C@@H]1CC[C@@H]2OC(=O)CCc1ccccc1 | – | -0.208% [at 35.3 µM] (inactive)
32 | O=CC=O | – | -2.49% (inactive)
33 | CCOC(=O)NC(O)C(Cl)(Cl)Cl (stereo not given) | – | -4.2% [at 35.3 µM] (inactive)
34 | CC(C)(C#N)C(C)(C)C#N | – | 3.51% (inactive)
35 | CCCSP(=S)(OCC)Oc1ccc(SC)cc1 (stereo not given) | – | -0.725% (inactive)
36 | c1ccc2c(c1)sc1ccccc12 | inactive | –
37 | C=CCc1ccc(OC(=O)Cc2ccccc2)c(OC)c1 | – | -0.102% (inactive)
38 | C[C@H](N)[C@H](O)c1ccc(O)c(O)c1 | – | 13.3% [at 35.3 µM] (inactive)
39 | CCCC[N+]1(C)[C@@H]2CC(OC(=O)[C@H](CO)c3ccccc3)C[C@H]1[C@@H]1O[C@@H]12 (stereo not given in full) | – | 0.721% [at 35.3 µM] (inactive)
40 | CCC[N+](CCC)(CCC)CCC | – | -0.662% (inactive)

Reference: PubChem BioAssay (Tox21)
